From PubChem BioAssay AID1159580 (chemical genetic matrix, 2015)
Several values for one entry are separate records, joined by “and”; a condition that tells them apart may be missing. Equal values may be shown once. The whole screen tested about 5,500 compounds, of which about 2,000 (36%) were called active. Inconclusive results (about 18%) are left out. Cut-off read from the data, not from the text of the source: active = normalized growth mostly below about 0.91 (no sharp cut-off); inconclusive = no clear call, values can overlap the other calls; inactive = mostly above about 0.92. This is one part of the list.

Assay: chemical genetic growth profiling, strain panel (AID 1159580);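 note: tested at 20 µM; growth read once vehicle control cultures reached saturation at 30 °C; 1 = growth at the plate median or of vehicle wells; lower values mean less growth of the strain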
Conditions: growth OD

Measured: normalized growth

CCN(Cc1ccncc1)C(=O)C(CO)c1ccccc1 (stereo unspecified)
inactive: S. cerevisiae deletion strains, locus YJR075W, strain HOC1, stronger effect = lower value 0.989 | S. cerevisiae deletion strains, locus YKL009W, strain mrt4, stronger effect = lower value 1.01 | S. cerevisiae deletion strains, locus YKL068W, stronger effect = lower value 0.982 | S. cerevisiae deletion strains, locus YKL085W, strain MDH1 (second series), stronger effect = lower value 0.977 | S. cerevisiae deletion strains, locus YKL085W, strain MDH1, stronger effect = lower value 0.977 | S. cerevisiae deletion strains, locus YKL160W, strain elf1, stronger effect = lower value 1.02 | S. cerevisiae deletion strains, locus YKL190W, strain CNB1, stronger effect = lower value 0.992 | S. cerevisiae deletion strains, locus YKR001C, strain vps1, stronger effect = lower value 0.999 | S. cerevisiae deletion strains, locus YKR026C, strain gcn3, stronger effect = lower value 1.04 | S. cerevisiae deletion strains, locus YKR091W, strain srl3, stronger effect = lower value 1.02 | S. cerevisiae deletion strains, locus YLL001W, strain dnm1, stronger effect = lower value 1.02 | S. cerevisiae deletion strains, locus YLL026W, stronger effect = lower value 1.03 | S. cerevisiae deletion strains, locus YLL041C, strain sdh2, stronger effect = lower value 1.02 | S. cerevisiae deletion strains, locus YLR027C, strain aat2, stronger effect = lower value 1.02 | S. cerevisiae deletion strains, locus YLR039C, strain RIC1, stronger effect = lower value 0.977 | S. cerevisiae deletion strains, locus YLR058C, strain SHM2, stronger effect = lower value 0.998 | S. cerevisiae deletion strains, locus YLR102C, strain apc9, stronger effect = lower value 0.991 | S. cerevisiae deletion strains, locus YLR113W, strain HOG1, stronger effect = lower value 0.988 | S. cerevisiae deletion strains, locus YLR221C, strain rsa3, stronger effect = lower value 1.03 | S. cerevisiae deletion strains, locus YLR258W, strain gsy2, stronger effect = lower value 1.05 | S. cerevisiae deletion strains, locus YLR262C, strain YPT6 (second series), stronger effect = lower value 1.07 | S. cerevisiae deletion strains, locus YLR262C, strain YPT6, stronger effect = lower value 1.01 | S. cerevisiae deletion strains, locus YLR268W, strain sec22, stronger effect = lower value 0.954 | S. cerevisiae deletion strains, locus YLR320W, strain mms22, stronger effect = lower value 1.02 | S. cerevisiae deletion strains, locus YLR330W, strain CHS5, stronger effect = lower value 0.991 | S. cerevisiae deletion strains, locus YLR342W, strain FKS1 (second series), stronger effect = lower value 1.05 | S. cerevisiae deletion strains, locus YLR342W, strain FKS1, stronger effect = lower value 1.02 | S. cerevisiae deletion strains, locus YLR357W, strain rsc2, stronger effect = lower value 1.04 | S. cerevisiae deletion strains, locus YLR370C, strain arc18, stronger effect = lower value 1.03 | S. cerevisiae deletion strains, locus YLR371W, strain rom2, stronger effect = lower value 0.989 | S. cerevisiae deletion strains, locus YLR384C, strain iki3, stronger effect = lower value 1.03 | S. cerevisiae deletion strains, locus YLR418C, strain cdc73, stronger effect = lower value 0.995 | S. cerevisiae deletion strains, locus YML016C, strain PPZ1, stronger effect = lower value 1 | S. cerevisiae deletion strains, locus YML032C, strain rad52, stronger effect = lower value 0.978 | S. cerevisiae deletion strains, locus YML120C, strain ndi1, stronger effect = lower value 1.03 | S. cerevisiae deletion strains, locus YML124C, strain tub3, stronger effect = lower value 0.997 | S. cerevisiae deletion strains, locus YMR058W, strain fet3, stronger effect = lower value 1.02 | S. cerevisiae deletion strains, locus YMR078C, strain ctf18, stronger effect = lower value 0.999 | S. cerevisiae deletion strains, locus YMR125W, strain sto1, stronger effect = lower value 1.03 | S. cerevisiae deletion strains, locus YMR129W, stronger effect = lower value 1.02 | S. cerevisiae deletion strains, locus YMR205C, strain PFK2, stronger effect = lower value 1.05 | S. cerevisiae deletion strains, locus YMR223W, strain ubp8, stronger effect = lower value 1.02 | S. cerevisiae deletion strains, locus YMR231W, strain pep5, stronger effect = lower value 1.03 | S. cerevisiae deletion strains, locus YMR263W, strain SAP30, stronger effect = lower value 0.999 and 1 | S. cerevisiae deletion strains, locus YMR307W, strain GAS1, stronger effect = lower value 1.05 and 1.01 | S. cerevisiae deletion strains, locus YNL067W, strain RPL9B, stronger effect = lower value 0.98 | S. cerevisiae deletion strains, locus YNL071W, strain lat1, stronger effect = lower value 1.03 | S. cerevisiae deletion strains, locus YNL128W, strain TEP1, stronger effect = lower value 0.985 | S. cerevisiae deletion strains, locus YNL153C, strain GIM3, stronger effect = lower value 0.992 | S. cerevisiae deletion strains, locus YNL175C, strain NOP13, stronger effect = lower value 0.995 | S. cerevisiae deletion strains, locus YNL183C, strain NPR1, stronger effect = lower value 0.944 | S. cerevisiae deletion strains, locus YNL197C, strain WHI3, stronger effect = lower value 1.02 | S. cerevisiae deletion strains, locus YNL209W, strain ssb2, stronger effect = lower value 1.04 | S. cerevisiae deletion strains, locus YNL224C, strain SQS1, stronger effect = lower value 1 | S. cerevisiae deletion strains, locus YNL233W, strain BNI4, stronger effect = lower value 1 | S. cerevisiae deletion strains, locus YNL248C, strain rpa49, stronger effect = lower value 1.02 | S. cerevisiae deletion strains, locus YNL250W, strain rad50, stronger effect = lower value 0.982 | S. cerevisiae deletion strains, locus YNL271C, strain bni1, stronger effect = lower value 0.982 | S. cerevisiae deletion strains, locus YNL298W, strain CLA4, stronger effect = lower value 1 | S. cerevisiae deletion strains, locus YNL307C, strain MCK1, stronger effect = lower value 0.994 | S. cerevisiae deletion strains, locus YNL322C, strain KRE1 (second series), stronger effect = lower value 1.03 | S. cerevisiae deletion strains, locus YNL322C, strain KRE1, stronger effect = lower value 0.992 | S. cerevisiae deletion strains, locus YNR049C, strain mso1, stronger effect = lower value 1.04 | S. cerevisiae deletion strains, locus YNR052C, strain pop2, stronger effect = lower value 0.991 | S. cerevisiae deletion strains, locus YOL006C, strain TOP1, stronger effect = lower value 0.948 | S. cerevisiae deletion strains, locus YOL012C, strain htz1 0.82 | S. cerevisiae deletion strains, locus YOL147C, strain pex11, stronger effect = lower value 0.986 | S. cerevisiae deletion strains, locus YOR001W, strain rrp6, stronger effect = lower value 1.02 | S. cerevisiae deletion strains, locus YOR061W, strain CKA2, stronger effect = lower value 0.988 | S. cerevisiae deletion strains, locus YOR069W, strain VPS5, stronger effect = lower value 1 | S. cerevisiae deletion strains, locus YOR070C, strain gyp1, stronger effect = lower value 1.02 | S. cerevisiae deletion strains, locus YOR080W, strain dia2, stronger effect = lower value 1.03 | S. cerevisiae deletion strains, locus YOR083W, strain WHI5 (second series), stronger effect = lower value 1 | S. cerevisiae deletion strains, locus YOR083W, strain WHI5, stronger effect = lower value 1.01 | S. cerevisiae deletion strains, locus YOR106W, strain vam3, stronger effect = lower value 1.03 | S. cerevisiae deletion strains, locus YOR136W, strain idh2, stronger effect = lower value 0.997 | S. cerevisiae deletion strains, locus YOR144C, strain elg1, stronger effect = lower value 0.992 | S. cerevisiae deletion strains, locus YOR184W, strain ser1, stronger effect = lower value 1.01 | S. cerevisiae deletion strains, locus YOR231W, strain MKK1, stronger effect = lower value 0.987 | S. cerevisiae deletion strains, locus YOR265W, strain rbl2, stronger effect = lower value 1.02 | S. cerevisiae deletion strains, locus YOR270C, strain vph1, stronger effect = lower value 1.05 | S. cerevisiae deletion strains, locus YOR290C, strain snf2, stronger effect = lower value 1.01 | S. cerevisiae deletion strains, locus YOR316C, strain cot1, stronger effect = lower value 0.984 | S. cerevisiae deletion strains, locus YPL051W, strain arl3, stronger effect = lower value 1.04 | S. cerevisiae deletion strains, locus YPL055C, strain LGE1, stronger effect = lower value 1 | S. cerevisiae deletion strains, locus YPL078C, strain atp4, stronger effect = lower value 1.02 | S. cerevisiae deletion strains, locus YPL106C, strain sse1, stronger effect = lower value 1.02 | S. cerevisiae deletion strains, locus YPL240C, strain hsp82, stronger effect = lower value 1.03 | S. cerevisiae deletion strains, locus YPL241C, strain CIN2, stronger effect = lower value 0.999 | S. cerevisiae deletion strains, locus YPL256C, strain CLN2, stronger effect = lower value 0.977 | S. cerevisiae deletion strains, locus YPR119W, strain clb2, stronger effect = lower value 0.987 | S. cerevisiae deletion strains, locus YPR141C, strain kar3, stronger effect = lower value 0.99 | S. cerevisiae deletion strains, locus YPR163C, strain tif3, stronger effect = lower value 0.982 | S. cerevisiae deletion strains, locus YPR167C, strain met16, stronger effect = lower value 0.973 | S. cerevisiae deletion strains, strain wtn01, stronger effect = lower value 0.991 | S. cerevisiae strains, strain wild type, stronger effect = lower value 0.995
